In PubChem BioAssay (Tox21):
Inconclusive results are not listed. Activity calls are given as the source filed them. Unless noted, the call rests on the fitted dose curve; in most records, active means well fitted curve in the direction sought with a large enough effect in the repeat runs; inconclusive means weak or mixed curves; inactive means no such curve, though single readings can be large; an effect the other way counts as inactive or inconclusive.

Legend:
[1] = target: Luciferin 4-monooxygenase (Photinus pyralis) (UniProt P08659); assay: qHTS assay to identify small molecule inhibitors of firefly luciferase (AID 1224835); further: nearly all actives have a fitted effect of over 25% in size; further: potency means the concentration at half of the fitted maximal effect
Sequence of Luciferin 4-monooxygenase (Photinus pyralis) (P08659 whole entry, looked up): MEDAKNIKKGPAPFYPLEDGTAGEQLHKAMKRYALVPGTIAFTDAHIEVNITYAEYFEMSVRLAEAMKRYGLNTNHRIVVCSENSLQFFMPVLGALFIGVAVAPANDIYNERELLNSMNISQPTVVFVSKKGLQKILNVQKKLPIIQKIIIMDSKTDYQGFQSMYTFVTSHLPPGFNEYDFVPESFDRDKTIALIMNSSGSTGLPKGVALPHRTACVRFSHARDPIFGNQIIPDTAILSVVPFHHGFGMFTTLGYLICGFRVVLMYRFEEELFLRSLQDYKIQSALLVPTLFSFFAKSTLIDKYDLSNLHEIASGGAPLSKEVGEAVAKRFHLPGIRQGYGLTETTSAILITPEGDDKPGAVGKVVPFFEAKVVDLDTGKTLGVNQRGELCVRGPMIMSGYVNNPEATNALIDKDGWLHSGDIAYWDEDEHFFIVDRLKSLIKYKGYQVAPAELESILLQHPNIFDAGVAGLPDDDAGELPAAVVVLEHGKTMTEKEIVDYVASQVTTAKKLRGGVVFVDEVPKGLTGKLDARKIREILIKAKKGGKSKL
Outline: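 Biochemical qHTS: compounds run as interplate titrations against purified firefly enzyme, with D-luciferin and ATP each at its KM concentration. Light output recorded by CCD imaging.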

[2] = qHTS assay to identify small molecule agonists of the constitutive androstane receptor (CAR) signaling pathway - cell viability counter screen (AID 1224836); further: series mostly up to about 92 µM; nearly all actives have a fitted effect of over 45% in size
Outline: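 Compound titrations (15 concentrations) went onto HepG2-CYP2B6-hCAR cells 4 h after seeding, alongside PK11195 at a final 0.75 uM; a 23 h, 37 C/5% CO2 incubation preceded CellTiter-Fluor viability measurement.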

[3] = qHTS assay to identify small molecule antagonists of the constitutive androstane receptor (CAR) signaling pathway - cell viability counter screen (AID 1224837); further: series mostly up to about 92 µM; nearly all actives have a fitted effect of over 45% in size
Outline: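 Viability was measured with CellTiter-Fluor in a HepG2 line carrying stably transfected hCAR and a CYP2B6-2.2kb construct. Cells were exposed for 23 hr at 37 C to 15 compound concentrations with 50 nM CITCO as agonist.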

[4] = qHTS assay to identify small molecule antagonists of the estrogen related receptor signaling pathway with the pleiotropic PPARgamma coactivator (PGC) from Tox21 10K library - cell viability counter screen (AID 1224840; active means well fitted cell-killing curve with a large enough effect in the repeat runs, not every such curve was filed as active; further: nearly all actives have a fitted effect of over 40% in size)
Outline: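 Multiplexed viability counter screen in the PGC/ERR cell line: cells treated with DMSO-dissolved compounds for 17.5 hours at 37 C, then viability measured as CellTiter-Fluor fluorescence.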

[5] = target: Thyrotropin receptor (Homo sapiens) (UniProt P16473); assay: qHTS assay to identify small molecule agonists of the thyroid stimulating hormone receptor (TSHR) signaling pathway (AID 1224843; calls by dose curve; further: nearly all actives have a fitted effect of over 45% in size; further: potency means the concentration at half of the fitted maximal effect)
Sequence of Thyrotropin receptor (Homo sapiens) (P16473 whole entry, looked up): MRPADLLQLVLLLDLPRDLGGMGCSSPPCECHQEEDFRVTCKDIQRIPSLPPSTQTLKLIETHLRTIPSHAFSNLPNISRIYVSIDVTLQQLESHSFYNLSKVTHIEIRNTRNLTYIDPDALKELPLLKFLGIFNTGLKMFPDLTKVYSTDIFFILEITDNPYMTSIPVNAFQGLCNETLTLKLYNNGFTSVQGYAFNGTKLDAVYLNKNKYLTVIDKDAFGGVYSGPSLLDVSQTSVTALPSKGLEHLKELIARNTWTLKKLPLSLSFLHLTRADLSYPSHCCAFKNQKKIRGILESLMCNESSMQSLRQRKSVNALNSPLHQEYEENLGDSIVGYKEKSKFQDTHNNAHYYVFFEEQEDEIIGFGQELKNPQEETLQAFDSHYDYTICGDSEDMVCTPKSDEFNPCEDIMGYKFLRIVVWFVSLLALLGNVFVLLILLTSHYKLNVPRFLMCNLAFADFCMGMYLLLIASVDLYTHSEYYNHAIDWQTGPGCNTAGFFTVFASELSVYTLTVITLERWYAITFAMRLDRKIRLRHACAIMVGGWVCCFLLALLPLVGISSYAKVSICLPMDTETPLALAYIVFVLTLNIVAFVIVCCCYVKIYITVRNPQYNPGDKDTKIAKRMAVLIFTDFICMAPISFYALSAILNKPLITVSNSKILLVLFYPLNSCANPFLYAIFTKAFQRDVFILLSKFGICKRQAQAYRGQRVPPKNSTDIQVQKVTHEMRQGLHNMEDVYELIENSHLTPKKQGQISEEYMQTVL
Outline: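 Agonist-mode screen: TSHR HEK293 cells received test chemicals for half an hour at room temperature, then HTRF cAMP detection reagents for one hour prior to fluorescence measurement. Each chemical ran as a 15-concentration series, triplicated.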

[6] = qHTS assay to identify small molecule agonists of the hypoxia (HIF-1) signaling pathway - cell viability counter screen (AID 1224844; calls by dose curve; further: nearly all actives have a fitted effect of over 50% in size; further: potency means the concentration at half of the fitted maximal effect)
Outline: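 Cytotoxicity was measured in parallel with the HRE-driven beta-lactamase readout: after 17 hrs of compound exposure at 37C, HRE-bla ME-180 cells received CellTiter-Glo and luminescence was recorded 30 min later.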

[7] = target: Nuclear receptor subfamily 1 group I member 3 (Homo sapiens) (UniProt Q14994); assay: qHTS assay to identify small molecule antagonists of the constitutive androstane receptor (CAR) signaling pathway (AID 1224838);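 further: HepG2 cells stably expressing hCAR with CYP2B6 luciferase reporter stimulated by CITCO; nearly all actives have a fitted effect of over 40% in size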
Sequence of Nuclear receptor subfamily 1 group I member 3 (Homo sapiens) (Q14994 whole entry, looked up): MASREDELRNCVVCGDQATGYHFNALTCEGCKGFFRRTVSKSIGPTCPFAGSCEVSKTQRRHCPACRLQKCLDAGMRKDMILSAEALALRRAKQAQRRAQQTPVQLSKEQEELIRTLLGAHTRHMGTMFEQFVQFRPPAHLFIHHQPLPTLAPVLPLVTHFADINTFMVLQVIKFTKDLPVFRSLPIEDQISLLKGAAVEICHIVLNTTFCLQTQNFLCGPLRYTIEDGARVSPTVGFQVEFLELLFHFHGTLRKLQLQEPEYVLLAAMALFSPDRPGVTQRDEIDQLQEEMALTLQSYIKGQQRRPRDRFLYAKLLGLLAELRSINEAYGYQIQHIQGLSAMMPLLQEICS
Outline: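 Antagonist mode used CITCO at a final 50 nM to activate CAR in human hepatoma HepG2 cells carrying stable hCAR and a 2.2 kb CYP2B6 promoter-luciferase construct. Compounds were tested at 15 concentrations over 24 h, with luminescence as the end point.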

[8] = target: Nuclear receptor subfamily 1 group I member 3 (Homo sapiens) (UniProt Q14994); assay: qHTS assay to identify small molecule agonists of the constitutive androstane receptor (CAR) signaling pathway (AID 1224839); further: nearly all actives have a fitted effect of over 15% in size; further: potency means the concentration at half of the fitted maximal effect
Outline: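 In this screen, CAR-driven CYP2B6 promoter activity is measured by luminescence in HepG2-CYP2B6-hCAR cells after 24 h with test compounds and 0.75 uM PK11195 (final concentration).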

[9] = qHTS assay to identify small molecule antagonists of the estrogen related receptor signaling pathway with the pleiotropic PPARgamma coactivator (PGC) from Tox21 10K library (AID 1224841; call rule not given here; further: series mostly up to about 92 µM; actives are mostly falling curves and most rising ones were filed inactive; nearly all actives have a fitted effect of over 50% in size)
Outline: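 Steps: plate 2,000 PGC/ERR cells per well; incubate 6 h at 37 C with 5% CO2; transfer compounds from DMSO stocks by pin tool; incubate 18 h at 37 C; add One-Glo; measure luminescence 30 min later.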

[10] = qHTS assay to identify small molecule agonists of the estrogen related receptor signaling pathway with the pleiotropic PPARgamma coactivator (PGC) from Tox21 10K library (AID 1224842); further: nearly all actives have a fitted effect of over 15% in size
Outline: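 PGC/ERR reporter cell line, 2,000 cells per well, incubated 6 h at 37 C before 23 nL compound in DMSO was added. After 18 h at 37 C, One-Glo luminescence read following 30 min at room temperature.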

Measured: Potency

COc1ccc([C@@H]2Sc3ccccc3N(CCN(C)C)C(=O)[C@@H]2OC(C)=O)cc1
inactive: [1] | [2] | [3] | [4] | [5]
active: [6] 21.3 µM

NCc1ccccc1
inactive: [1] | [2] | [7] | [8] | [9] | [10] | [5]

CC(CN)CCCN (configuration not stated)
inactive: [1] | [2] | [7] | [8] | [9] | [10] | [5]

COc1ccccc1OC(=O)Oc1ccccc1OC
inactive: [1] | [2] | [7] | [8] | [4] | [5] | [6]

CC(=O)O[C@@H]1C(=O)O[C@@H]2[C@H]1OC(=O)[C@@H]2OC(C)=O
inactive: [1] | [2] | [4] | [5] | [6]

CC(=O)[C@@]1(O)CC[C@H]2[C@@H]3C[C@H](C)C4=CC(=O)CC[C@]4(C)[C@H]3CC[C@@]21C
active: [8] 21.1 µM
inactive: [1] | [2] | [7] | [4] | [5] | [6]

N#CCc1cccc(C(F)(F)F)c1
inactive: [1] | [2] | [3] | [4] | [5] | [6]

O=c1[nH]cnc2ccccc12
inactive: [1] | [2] | [3] | [4] | [5] | [6]

c1ccc(CNCc2ccccc2)cc1
inactive: [1] | [2] | [7] | [8] | [4] | [5] | [6]

CC(C)(C)c1cc(CO)cc(C(C)(C)C)c1O
active: [8] 24.8 µM
inactive: [1] | [2] | [7] | [4] | [10] | [5] | [6]

CCCC[C@H]1CN(CC2CCOCC2)C(=O)OC12CCN(C1(C)CCN(C(=O)c3c(C)ncnc3C)CC1)CC2
inactive: [1] | [2] | [7] | [8] | [9] | [5] | [6]

CCOC(=O)CC(=O)c1cc(F)c(Cl)nc1Cl
inactive: [2] | [7] | [8] | [4]
active: [1] 40.9 µM

CCCc1ccccc1
inactive: [1] | [2] | [7] | [8] | [4] | [9] | [10] | [5] | [6]

O=C1c2cccc(O)c2C(=O)c2c(O)cc(CO)cc21
inactive: [1] | [2] | [7] | [8] | [9] | [5]

Nc1nc(N)c(-c2ccccc2)s1
inactive: [1] | [2] | [3] | [9] | [10]

O=C(Cl)c1ccc([N+](=O)[O-])cc1
inactive: [1] | [2] | [3] | [4] | [5] | [6]

Cc1nc2ccccc2n1Cc1ccc(Cl)cc1
active: [8] 11.9 µM
inactive: [1] | [2] | [7] | [4] | [6]

C1CCC2OC2C1 (configuration not stated)
inactive: [1] | [2] | [3] | [4] | [5] | [6]

CCCCCCCCCC(=O)OCC
inactive: [1] | [2] | [8] | [4] | [5]

C=CC(C)(CCC=C(C)C)OC(=O)c1ccccc1 (configuration not stated)
inactive: [1] | [2] | [4] | [5]

CCCCC(CC)COCCCN (configuration not stated)
inactive: [1] | [2] | [3] | [5] | [6]

CC(C)CCCCCCOC(=O)c1ccc(C(=O)OCCCCCCC(C)C)c(C(=O)OCCCCCCC(C)C)c1
inactive: [1] | [2] | [7] | [8] | [5] | [6]

S=C(S)NCCNC(=S)S
inactive: [1] | [2] | [3] | [5] | [6]

CN(C)C/C=C(/c1ccc(Br)cc1)c1cccnc1
inactive: [1] | [2] | [3] | [5] | [6]

CC(C)c1cccc(C(C)C)c1NC(=O)NS(=O)(=O)c1cc(C(C)(C)O)co1
inactive: [1] | [2] | [3] | [4] | [5] | [6]

Oc1ccc2c(c1)OCO2
inactive: [1] | [2] | [7] | [8] | [4] | [5] | [6]

CC(C)NCC(O)c1cc(O)cc(O)c1 (configuration not stated)
inactive: [1] | [2] | [7] | [4] | [6]
active: [5] 10.6 µM

CCCCCOC(=O)COc1cc(N2C(=O)C3=C(CCCC3)C2=O)c(F)cc1Cl
inactive: [1] | [2] | [3] | [4] | [5] | [6]

NC1CCN(c2nc3c(cc2F)c(=O)c(C(=O)O)cn3-c2ccc(F)cc2F)C1 (configuration not stated)
inactive: [1] | [2] | [7] | [4] | [5]

COc1ccc(C(C)=O)cc1
inactive: [1] | [2] | [7] | [8] | [4] | [6]
